Laboratory results reported in PubChem BioAssay (NCI).
This is part of a sample that, as a whole, favours compounds with a hit. Of some 83,000 tested, about 20% had one in any assay.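 Plates (96-well) were seeded with cells, treated with compound at one concentration, and incubated for 48 hours before percent growth was determined.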 The source made the active and inactive calls. How the source made its calls: active means growth percent below 10; inactive means the rest.

What was measured:
Assay in all cases: NCI-60 one-dose screen, 48 h (100 = growth as untreated, 0 = no growth, -100 = all killed)
Conditions in all cases: 10 µM unless noted
HT29 colon = test system: HT29 colon
SNB-75 CNS = test system: SNB-75 CNS
U251 CNS = test system: U251 CNS
SK-MEL-5 melanoma = test system: SK-MEL-5 melanoma
UACC-62 melanoma = test system: UACC-62 melanoma
LOX IMVI melanoma = test system: LOX IMVI melanoma
SK-MEL-28 melanoma = test system: SK-MEL-28 melanoma
EKVX NSCLC = test system: EKVX NSCLC
SN12C renal = test system: SN12C renal
UO-31 renal = test system: UO-31 renal
TK-10 renal = test system: TK-10 renal
ACHN renal = test system: ACHN renal
CAKI-1 renal = test system: CAKI-1 renal
A498 renal = test system: A498 renal
CCRF-CEM leukemia = test system: CCRF-CEM leukemia
MOLT-4 leukemia = test system: MOLT-4 leukemia
SR leukemia = test system: SR leukemia
PC-3 prostate = test system: PC-3 prostate
SK-MEL-2 melanoma = test system: SK-MEL-2 melanoma
SNB-19 CNS = test system: SNB-19 CNS

Measured: growth

CCCCCCCC1(C)NC(=O)NC1=O (stereo unspecified)
inactive: HT29 colon 114% | SNB-75 CNS 84.5% | U251 CNS 99.5% | SK-MEL-5 melanoma 106% | UACC-62 melanoma 106% | LOX IMVI melanoma 103% | SK-MEL-28 melanoma 87.7% | EKVX NSCLC 105% | SN12C renal 109% | UO-31 renal 93.8% | TK-10 renal 132% | ACHN renal 101% | CAKI-1 renal 105% | A498 renal 103% | CCRF-CEM leukemia 94.2% | MOLT-4 leukemia 106% | SR leukemia 96.9%

CC[N+](C)(CC)CCCC(C)Nc1ccnc2cc(Cl)ccc12 (stereo unspecified)
inactive: HT29 colon 111% | SNB-75 CNS 99.8% | U251 CNS 98.8% | PC-3 prostate 98% | SK-MEL-5 melanoma 101% | UACC-62 melanoma 105% | LOX IMVI melanoma 99.7% | SK-MEL-2 melanoma 108% | EKVX NSCLC 109% | SN12C renal 109% | UO-31 renal 91.4% | TK-10 renal 124% | ACHN renal 114% | CAKI-1 renal 102% | A498 renal 100% | CCRF-CEM leukemia 103%

C=C1CC[C@@H]2[C@](C)(COC(C)=O)[C@H](OC(C)=O)CC[C@@]2(C)[C@@H]1CC(Nc1ccc(S(=O)(=O)Nc2cc(C)on2)cc1)C1=CCOC1=O (stereo partly specified)
active: HT29 colon -11% | LOX IMVI melanoma -72.7% | CCRF-CEM leukemia -19.1% | MOLT-4 leukemia -7.86% | SR leukemia 1.4%
inactive: SNB-75 CNS 59.4% | U251 CNS 30% | PC-3 prostate 70.8% | SK-MEL-5 melanoma 44.1% | UACC-62 melanoma 19.8% | SK-MEL-28 melanoma 38.1% | SK-MEL-2 melanoma 63% | EKVX NSCLC 81.9% | SN12C renal 31.8% | UO-31 renal 56.9% | TK-10 renal 58.4% | ACHN renal 19.5% | CAKI-1 renal 44% | A498 renal 98.6%

COc1ncc(-c2ccc3nccc(C#CCN4CCN(S(C)(=O)=O)CC4)c3c2)cc1NS(=O)(=O)c1ccc(F)cc1F
inactive: HT29 colon 10.3% | TK-10 renal 12% | ACHN renal 13.2%
active: SNB-75 CNS -11.4% | U251 CNS 6.79% | PC-3 prostate 0.156% | SK-MEL-5 melanoma -92.3% | UACC-62 melanoma -54.9% | LOX IMVI melanoma -11.4% | SK-MEL-28 melanoma 3.79% | SK-MEL-2 melanoma 0.951% | EKVX NSCLC 9.26% | SN12C renal 2.52% | UO-31 renal 5.46% | CAKI-1 renal 4.01% | A498 renal -52.9% | CCRF-CEM leukemia -7.81% | MOLT-4 leukemia -21% | SR leukemia 1.58%

CCC1=C(c2ccc(OC)cc2)C(C)(C)Oc2cc(O)c(CN3CCCC3)cc21
active: SR leukemia 9.49%
inactive: HT29 colon 66.6% | SNB-75 CNS 75% | U251 CNS 82.5% | PC-3 prostate 70.5% | SK-MEL-5 melanoma 67% | UACC-62 melanoma 90.1% | LOX IMVI melanoma 59.3% | SK-MEL-28 melanoma 101% | SK-MEL-2 melanoma 86.3% | EKVX NSCLC 85.2% | SN12C renal 77.8% | UO-31 renal 55.8% | TK-10 renal 94.3% | ACHN renal 82.6% | CAKI-1 renal 83.2% | A498 renal 59.5% | CCRF-CEM leukemia 69.2% | MOLT-4 leukemia 66.3%

CC(=O)NC1(C(=O)O)CCCC1
inactive: HT29 colon 116% | SNB-75 CNS 102% | U251 CNS 107% | SK-MEL-5 melanoma 112% | UACC-62 melanoma 110% | LOX IMVI melanoma 106% | SK-MEL-28 melanoma 88.6% | EKVX NSCLC 112% | SN12C renal 114% | UO-31 renal 99.9% | TK-10 renal 117% | ACHN renal 105% | CAKI-1 renal 111% | A498 renal 105% | CCRF-CEM leukemia 96.4% | MOLT-4 leukemia 109% | SR leukemia 108%

CN(CC(=O)N(Cc1ccc(C2CCCCC2)cc1)c1ccc(C(=O)O)cc1)S(=O)(=O)c1c(F)c(F)c(F)c(F)c1F
inactive: SNB-75 CNS 68.6% | PC-3 prostate 10.4% | SK-MEL-5 melanoma 86.6% | EKVX NSCLC 92.1% | SN12C renal 19% | UO-31 renal 81.2% | TK-10 renal 102% | ACHN renal 68.7% | CAKI-1 renal 89.9% | A498 renal 93.4%
active: HT29 colon -22.3% | U251 CNS -25.4% | UACC-62 melanoma -7.33% | LOX IMVI melanoma -64.1% | SK-MEL-28 melanoma -51.8% | SK-MEL-2 melanoma -31.7% | CCRF-CEM leukemia -28.2% | MOLT-4 leukemia -15.9% | SR leukemia -22.1%

COc1ccc2c(c1)C(=O)c1c-2c(=O)n(CCCCCCC(=O)NO)c2ccccc12
inactive: SNB-75 CNS 29.7% | SK-MEL-2 melanoma 10.4% | EKVX NSCLC 31.3%
active: HT29 colon 3.51% | U251 CNS -58.8% | PC-3 prostate -8.27% | UACC-62 melanoma -55.5% | LOX IMVI melanoma -82% | SK-MEL-28 melanoma -18% | SN12C renal 8.66% | UO-31 renal -33.8% | TK-10 renal -9.14% | ACHN renal -57.8% | CAKI-1 renal -55.4% | A498 renal -67.8% | CCRF-CEM leukemia -7.49% | MOLT-4 leukemia 4.43% | SR leukemia 5.2%

COc1cc(C2CC(c3ccc(C)cc3)=NN2C(C)=O)ccc1Oc1ccnc2cc(Cl)ccc12 (stereo unspecified)
inactive: HT29 colon 77.1% | SNB-19 CNS 58.1% | U251 CNS 14.7% | PC-3 prostate 67.9% | SK-MEL-5 melanoma 91.1% | UACC-62 melanoma 72.5% | LOX IMVI melanoma 65.6% | SK-MEL-28 melanoma 108% | SK-MEL-2 melanoma 60.6% | EKVX NSCLC 63.3% | SN12C renal 77.5% | UO-31 renal 61.6% | TK-10 renal 11.1% | ACHN renal 32.2% | CAKI-1 renal 58.1% | A498 renal 64.3% | CCRF-CEM leukemia 74.5% | MOLT-4 leukemia 86.8% | SR leukemia 35.1%

N#Cc1c(N)[nH]c(S)c1C#N
inactive: HT29 colon 99.9% | SNB-75 CNS 97.2% | U251 CNS 101% | PC-3 prostate 87.9% | SK-MEL-5 melanoma 96.9% | UACC-62 melanoma 94.9% | LOX IMVI melanoma 102% | SK-MEL-28 melanoma 113% | SK-MEL-2 melanoma 92% | EKVX NSCLC 101% | SN12C renal 108% | UO-31 renal 88.2% | TK-10 renal 111% | ACHN renal 93.6% | CAKI-1 renal 98.5% | A498 renal 76.2% | CCRF-CEM leukemia 102% | MOLT-4 leukemia 108% | SR leukemia 97.8%

COc1ccc2nc3cc(Cl)ccc3c(Nc3cc(C(C)C)c(O)cc3C)c2c1
active: HT29 colon 5.84% | SK-MEL-5 melanoma -91% | UO-31 renal -6.15% | CCRF-CEM leukemia -25.9%
inactive: SNB-75 CNS 63.7% | U251 CNS 19.5% | UACC-62 melanoma 65.8% | LOX IMVI melanoma 26.8% | SK-MEL-28 melanoma 71.4% | EKVX NSCLC 25% | SN12C renal 54.9% | TK-10 renal 15.7% | ACHN renal 61.6% | A498 renal 60.2% | MOLT-4 leukemia 18% | SR leukemia 16.9%

CCc1[nH]nc(-c2ccc(OC)cc2)c1-c1ccccc1OCCN(CC)CC
inactive: HT29 colon 85.9% | SNB-75 CNS 60.4% | U251 CNS 96% | PC-3 prostate 76% | SK-MEL-5 melanoma 85.2% | UACC-62 melanoma 106% | LOX IMVI melanoma 80.2% | SK-MEL-28 melanoma 107% | SK-MEL-2 melanoma 95.5% | EKVX NSCLC 94.5% | SN12C renal 96.5% | UO-31 renal 67.3% | TK-10 renal 109% | ACHN renal 98.5% | CAKI-1 renal 89% | A498 renal 80.7% | CCRF-CEM leukemia 84.5% | MOLT-4 leukemia 85.8% | SR leukemia 62.7%

C=C(C[C@@](O)(C(=O)Oc1ccccc1)C(=O)C1CCCCC1)c1ccccc1
inactive: HT29 colon 103% | SNB-75 CNS 72.3% | U251 CNS 95.8% | PC-3 prostate 84.2% | SK-MEL-5 melanoma 96.3% | UACC-62 melanoma 90.3% | LOX IMVI melanoma 101% | SK-MEL-2 melanoma 105% | EKVX NSCLC 94.4% | SN12C renal 98% | UO-31 renal 83.8% | TK-10 renal 97.7% | ACHN renal 112% | CAKI-1 renal 87.3% | A498 renal 106% | CCRF-CEM leukemia 95.4% | MOLT-4 leukemia 101% | SR leukemia 103%

O=C(/C=C/c1ccccc1Cl)c1ccc(O)cc1
inactive: HT29 colon 14.5% | SNB-75 CNS 46.7% | U251 CNS 31.4% | UACC-62 melanoma 73.4% | LOX IMVI melanoma 36.2% | SK-MEL-28 melanoma 96.1% | EKVX NSCLC 84.8% | SN12C renal 67.3% | UO-31 renal 43.6% | TK-10 renal 78.6% | ACHN renal 78.9% | A498 renal 91.9% | CCRF-CEM leukemia 30.6% | MOLT-4 leukemia 55.1% | SR leukemia 27.9%

CCN(CC)c1ccc(CN(CC(=O)c2ccc(Cl)c(Cl)c2)Cc2ccccc2)cc1
inactive: HT29 colon 105% | SNB-75 CNS 93% | U251 CNS 103% | PC-3 prostate 83% | SK-MEL-5 melanoma 97.9% | UACC-62 melanoma 90.9% | LOX IMVI melanoma 94.3% | SK-MEL-28 melanoma 110% | SK-MEL-2 melanoma 96.9% | EKVX NSCLC 108% | UO-31 renal 81.9% | TK-10 renal 117% | ACHN renal 107% | CAKI-1 renal 92.3% | A498 renal 92.1% | CCRF-CEM leukemia 97.8% | MOLT-4 leukemia 98% | SR leukemia 88.3%

c1ccc(N2CCN(c3nncc4ccccc34)CC2)nc1
inactive: HT29 colon 98.2% | SNB-75 CNS 105% | U251 CNS 96.9% | PC-3 prostate 101% | SK-MEL-5 melanoma 97.5% | UACC-62 melanoma 99.6% | LOX IMVI melanoma 97.5% | SK-MEL-28 melanoma 108% | SK-MEL-2 melanoma 103% | EKVX NSCLC 110% | SN12C renal 102% | UO-31 renal 96% | TK-10 renal 105% | ACHN renal 115% | CAKI-1 renal 109% | A498 renal 97.8% | CCRF-CEM leukemia 102% | MOLT-4 leukemia 106% | SR leukemia 103%

CCCCCCCCCCSc1ncnc2nc[nH]c12
inactive: HT29 colon 90.9% | SNB-19 CNS 74.7% | U251 CNS 68.8% | PC-3 prostate 79.8% | SK-MEL-5 melanoma 56.4% | UACC-62 melanoma 69.9% | LOX IMVI melanoma 56.3% | SK-MEL-28 melanoma 116% | SK-MEL-2 melanoma 101% | EKVX NSCLC 51.4% | SN12C renal 59.8% | UO-31 renal 48.5% | TK-10 renal 82% | ACHN renal 63.9% | CAKI-1 renal 69.4% | A498 renal 61.4% | CCRF-CEM leukemia 57.9% | MOLT-4 leukemia 72.5% | SR leukemia 82.6%
